Results filed as inconclusive are left out. A number with no mark means an inactive call. Activity calls are given as the source filed them. Calls follow the shape of the dose curve; as a rule, active = well fitted cell-killing curve with a large enough effect in the repeat runs; inconclusive = weak or mixed curves, or effect the other way; inactive = flat fitted curve, though single readings scatter.
assay: cAMP Responsive Elements (CRE) small molecule agonists, cell-based qHTS assay: qHTS cell viability counter screen (AID 2060914); settings: CRE-bla HEK293T viability, CellTiter-Glo luminescence, 5 h; series mostly up to 92.4 µM; activity change, negative = cytotoxicity: at the top concentration; also: nearly all actives have a fitted effect of over 50% in size
Outline: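 Luminescence read-out (CellTiter-Glo, 30 min RT) of ATP-based viability in CRE-bla HEK 293T cells, run in the same wells as the β-lactamase reporter assay after 3 h compound treatment at 37 °C.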
% is scaled to controls: 0 for no effect and ±100 for the full control effect; potency is read from the fitted curve at half-maximal effect.

Row | Structure (SMILES) | activity change, negative = cytotoxicity | Potency
1 | OCCCc1cccnc1 | -18.8% | –
2 | C/C(=C(\CCOP(=O)(O)O)SC(=O)c1ccccc1)N(C=O)Cc1cnc(C)nc1N | -13.5% [at 8.39 µM] | –
3 | CCCCc1ccc2cccc(S(=O)(=O)O)c2c1 | 10.4% | –
4 | O=C1CCCc2ccccc21 | 0.599% | –
5 | COc1ccccc1NC(=O)c1cc2ccccc2cc1O | – | 30.6 µM (active)
6 | Cc1c(C2(c3cc(Br)c(O)c(Br)c3C)OS(=O)(=O)c3ccccc32)cc(Br)c(O)c1Br | – | 52.9 µM (active)
7 | OC1CCC(C2CCCCC2)CC1 (configuration not stated) | -7.62% | –
8 | CCCCCCCCCCC | 8.78% | –
9 | O=C(Nc1ccccc1)Nc1ccccc1 | -21.4% | –
10 | O=C(O)c1cccnc1C(=O)O | 6.77% | –
11 | O=c1cc(-c2ccccc2)oc2ccc3ccccc3c12 | – | 21.7 µM (active)
12 | COc1cccc2c1C(=O)c1c(O)c3c(c(O)c1C2=O)C[C@@](O)(C(=O)CO)C[C@@H]3O[C@H]1C[C@H](N)[C@H](O)[C@H](C)O1 | – | inactive
13 | CN(C)CCOCCN(C)C | – | inactive
14 | NCCc1cnc[nH]1 | 11% [at 42.5 µM] | –
15 | CCN1CCN(c2cc3c(cc2F)c(=O)c(C(=O)O)cn3C2CC2)CC1 | 3.95% [at 42.5 µM] | –
16 | C=CC1CO1 (configuration not stated) | 10.7% | –
17 | C=CC(=O)OCC(O)COc1ccccc1 (configuration not stated) | 6% | –
18 | O=[N+]([O-])c1cc(C2CCCCC2)c(O)c([N+](=O)[O-])c1 | -26.8% | –
19 | CC(C)C(=O)C(C)C | 0.0592% | –
20 | CC/C(=C\C(=N/O)C(N)=O)C(C)[N+](=O)[O-] (configuration not stated) | -2.73% | –
21 | CC(C(O)c1ccccc1)N(C)CCOC(c1ccccc1)c1ccccc1 (configuration not stated) | -10% [at 42.5 µM] | –
22 | Cc1c2ccccc2c(C)c2c1ccc1ccccc12 | – | inactive
